# Results from PubChem BioAssay AID720697 (Broad Institute, 2013).
# Results with a measured potency or affinity are listed apart. Results filed as inconclusive are left out. Activity calls are given as the source filed them.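 The calls were made as follows: active = signal loss with fitted half-maximal concentration at or below twice the top valid tested dose in every test run; inconclusive = runs disagree, flat 30 to 70% signal loss, or poor fit; inactive = all runs flat, opposite direction, or potency beyond limit.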
# Experiment: HEK293T cytotoxicity, dose response, cytotoxicity control for miR-122 modulator project, cell-based, inhibitor set, cherry-pick, set 2 (AID 720697);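 also: 0% = median of neutral control wells and -100% = MG132 positive control wells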
# Settings: HEK293T viability, CellTiter-Glo luminescence, 48 h; series mostly up to 26 µM; activity change, negative = cytotoxicity: at the top concentration
row,SMILES,"activity change, negative = cytotoxicity"
1,COCC(=O)N1[C@H](CO)[C@@H](c2ccccc2)[C@H]1CNC(=O)c1ccccn1,106% [at 23.5 µM] (inactive)
2,N=c1n(CC(=O)c2ccc(Br)s2)c2ccccc2n1Cc1ccccc1,-12.8% (inactive)
3,C/C=C/c1ccc([C@@H]2[C@@H](CO)N(C(=O)Cc3cccnc3)[C@H]2CNC(C)=O)cc1,128% (inactive)
4,CN1C(=O)c2cc(NS(=O)(=O)c3ccc(Cl)cc3)ccc2OC[C@@H]2O[C@H](CC(=O)N3CCc4ccccc4C3)CC[C@H]21,53% (inactive)
